Compounds with a hit are over-represented: about 0.9% of the library has one in this group of screens.
E coli growth-1: counter-screen for AddAB inhibitors: E. coli growth inhibition; inhibition, % at 11.9 µM; actives 0.27% (n = 330,000); E. coli V3065 growth, OD600 absorbance, 18 h; AID 449728;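 active = inhibition above the campaign's mean inhibition across all tested compounds plus 3 SD, cut at about 9.9% in these data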;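 also: uninfected addAB+ strain grown without phage in ampicillin broth; 0% = DMSO wells and 100% = ciprofloxacin 0.95 µg/ml wells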
phage Ecoli inh: E. coli growth loss with phage present | growth absorbance | inhibition, % at 11.9 µM | actives 0.26% (n = 360,000); in the data active = inhibition above about 11%
E coli growth-2: E. coli growth inhibition. Escherichia coli growth, OD600, 23 h; active compounds read low. OD600 absorbance (test concentration not listed). actives 0.21% (n = 330,000). AID 1053175;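 active = OD600 absorbance below the run mean of sample wells minus 3.6 SD, in any replicate, cut at about 0.56 in these data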
Calb FLC: C. albicans growth modulation with fluconazole | actives 0.57% (n = 300,000) | growth inhibition, % (concentration not given with the values) | AID 1979 | C. albicans CaCi-2 (fluconazole-resistant clinical isolate) + fluconazole, Alamar Blue growth, 48 h;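 active = growth inhibition above about 58% in most replicates, limit read from the data, passing the limit was not always enough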;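 also: all wells also contain fluconazole at 8 µg/ml as a sub-toxic cotreatment; 0% = median of DMSO wells and 100% = median of geldanamycin control wells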
AddAB inh: less growth of phage-infected E. coli with AddAB | E. coli expressing H. pylori AddAB, absorbance growth | inhibition, % at 11.9 µM | actives 0.29% (n = 330,000) | AID 435030; in the data active = inhibition above about 12%;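 also: 0% = vehicle wells of infected cells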
Tat transport: inhibitors of E. coli Tat protein transport; E. coli MC4100 TorA-mCherry Tat export, fluorescence; actives 0.036% (n = 340,000); inhibition, % at 10 µM;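 active = mean replicate inhibition at least 50% and at least half of replicates individually reaching 50%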;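 also: exported cargo escapes ClpAP degradation while cytoplasmic cargo is degraded and loses fluorescence; 0% = median of neutral control wells and 100% = median of NaSCN control wells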
The depositor's hits bear a star; u = inconclusive; x = no result given.

SMILES	E coli growth-1	phage Ecoli inh	E coli growth-2	Calb FLC	AddAB inh	Tat transport
O=C(O)COc1ccc(C=NNC(=O)C2CCCN2S(=O)(=O)c2ccc(Cl)cc2)cc1 (stereo not drawn)	x	x	0.72	x	x	x
O=C1NN(c2ccc(Br)cc2)C(=O)/C1=C\c1ccc(O)cc1O	1	1	x	98*	3	6
Cc1ccc(O)c(C(=O)CC(=O)c2ccc(Cl)cc2)c1	-6	1	0.58	-15	-4	3
Cc1cccc(C(=O)CC(=O)c2cc(Cl)ccc2O)c1	-3	x	0.47*	98*	-5	3
Cc1ccc(NC(=O)NNS(=O)(=O)c2ccc(Br)cc2)cc1	0	2	0.74	-5	2	-8
COc1ccccc1NC1=C(N2CCCCC2)C(=O)c2ccccc2C1=O	-1	x	0.71	93*	4	0
COC(=O)C1CCN(Cc2c(C(=O)N3C[C@@H](C)O[C@@H](C)C3)nc3ccc(Cl)cn23)CC1	1	0	0.66	87*	1	-3
NC(=NOC(=O)c1ccc(Cl)cc1)c1ncc([N+](=O)[O-])s1	x	x	0.46*	x	x	x
CC(=NNC(=O)C(O)(c1ccccc1)c1ccccc1)c1ccc(C)o1	x	x	0.71	x	x	x
CCN(CC)c1ccc(/C=N/NC(=O)c2cccc(S(=O)(=O)N3CCOCC3)c2)c(O)c1	3	3	x	102*	6	-4
Cc1nnc(NN=Cc2cccc(C(F)(F)F)c2)n1N	x	x	0.66	x	x	x
CCCCCCCCCCC[N+](C)(C)CC/C=C1/c2ccccc2Sc2ccc(Cl)cc21	3	x	x	84*	-2	u
Cc1ccc(NS(=O)(=O)c2cccc3cccnc23)cc1Cl	-2	2	0.68	-8	-1	-4
COc1ccc(NC(=O)CC2C(=O)N(c3cccc(C)c3)C(=O)N2C2CCCCC2)cc1 (stereo not drawn)	0	2	0.74	u	0	-4
CC(Nc1ncnc2ccccc12)c1ccccc1 (stereo not drawn)	-1	3	x	76*	3	-1
Cc1ccc(CN=c2c([N+](=O)[O-])nn(-c3ccc4c(c3)OCCO4)n2O)cc1	1	4	0.69	u	3	-6
NS(=O)(=O)c1cccc(NC(=O)Nc2ccc(Cl)cc2)c1	3	6	0.56	-11	2	6
CC1CN=C(Nc2ccccc2)N1CC1CCC1 (stereo not drawn)	x	x	0.69	x	x	x
CCn1c(NC(C)=O)nc2ccccc21	2	2	0.67	-5	-1	-7
CCCC(=O)NC(c1ccc(N(C)C)cc1)c1c(O)ccc2ccccc12 (stereo not drawn)	-3	4	0.67	-1	-3	1
Cc1oc(-c2cccs2)nc1CN1CCN(CCC(C)C)C(CCO)C1 (stereo not drawn)	1	2	0.69	0	2	1
Cc1[nH]cnc1C(=O)NN=Cc1ccc([N+](=O)[O-])s1	x	x	0.41*	x	x	x
CC1CCCCN1S(=O)(=O)c1ccc(NC(=O)c2cccc(-n3cnnn3)c2)cc1 (stereo not drawn)	0	3	0.73	91*	1	3
CCn1cc(S(=O)(=O)c2ccccc2)c(=O)c2cc(F)c(N3CCN(C)CC3)cc21	-1	2	0.65	22	4	-4
CN(C)c1nc(Cl)nc(N(C#N)CCOc2ccccc2)n1	-2	1	0.66	113*	-1	-3
SMILES	E coli growth-1	phage Ecoli inh	E coli growth-2	Calb FLC	AddAB inh	Tat transport
CCCCCCCn1c2c(c(=N)c3ccccc31)CCC2	3	6	0.63	81*	2	-2
Cc1[nH]n(-c2ccccc2)c(=O)c1/C=N/Nc1nncc(-c2ccccc2)n1	0	6	x	105*	1	-1
CC(C)(C)c1ccc(-n2nc(C#N)c(Cl)cc2=O)cc1	x	8	0.67	86*	x	-4
COc1ccccc1/C=C1\SC(=S)N(NS(=O)(=O)c2ccccc2)C1=O	1	-4	0.67	91*	1	1
CC(C)(OC1OC(CO)C(O)C(O)C1O)C1Oc2ccc3ccc(=O)oc3c2C1O (stereo not drawn)	x	x	0.68	x	x	x
COc1ccc(OCC(O)CNC(=O)c2ccc(Br)cc2)cc1 (stereo not drawn)	2	3	0.73	u	0	1
CC(=S)/C=C1\Sc2ccccc2N1C	0	0	0.67	117*	1	-16
Cc1ccc(S(=O)(=O)NCCN2CCOCC2)s1	3	-2	0.67	5	2	-4
COc1ccc(NC(=O)NNC(=O)c2cc(C3CC3)nc3ccccc23)c(OC)c1	-3	1	0.68	2	2	-5
CC(C)C(Sc1nc(-c2ccccc2)cc(-c2ccccc2)c1C#N)C(=O)O (stereo not drawn)	3	3	0.73	87*	5	8
Oc1cccc(Nc2ncnc3c2oc2ccccc23)c1	-1	1	0.7	91*	0	0
O=S(=O)(NCCN1CCOCC1)c1ccc(Cl)s1	0	4	0.64	90*	4	-3
COc1ccc(C2C=C3CN(C(=O)OC(C)(C)C)S(=O)(=O)C3CC2OC(=O)c2cccs2)cc1 (stereo not drawn)	x	x	0.68	x	x	x
S=c1[nH]nc(C2CCCCC2)n1/N=C/c1ccc(Br)s1	2	1	x	90*	1	-10
CCNc1nc(NCC)nc(N(C#N)CCOc2ccccc2)n1	-3	2	0.65	-1	0	-6
Cc1cc(Nc2cccc(Cl)c2)nc(NCc2ccccc2)n1	1	4	0.46*	u	0	-2
Cc1nc2ccccc2cc1OCc1ccccc1	-5	3	0.62	107*	-1	8
Cc1ccc(OCC(=O)NNC(=S)NC(=O)C2CC2)c(C)c1	x	-1	x	103*	x	-14
Cc1cccc(-n2nc(C(=O)c3ccco3)cc(-c3nc4ccccc4[nH]3)c2=N)c1	-4	-2	0.71	97*	-4	0
COc1ccc(C)cc1Nc1n[n+](-c2ccccc2)c(-c2ccc(OC)c(OC)c2OC)s1	1	0	0.68	92*	4	7
CC(CC(=O)Nc1cc(C)ccn1)=NNC(=O)C(=O)NC(C)C	x	x	0.67	x	x	x
CC(=O)Nc1ccc(C2C(C)CCC3C(=O)N4C(CCC(C)C4c4ccc(NC(C)=O)cc4)C(=O)N32)cc1 (stereo not drawn)	x	x	0.66	x	x	x
Cc1ccc2c(c1)sc(-c1ccc(N(C)C)cc1)[n+]2C	-1	5	0.32*	90*	2	35
CC(=O)c1ccc(O)c(CC=C(C)C)c1	2	8	0.77	-2	5	3
Cc1cccc(C2C3C(=O)N(C)C(=O)C3C3C(=O)Nc4ccccc4C(=O)N32)c1 (stereo not drawn)	x	x	0.64	x	x	x
COc1ccccc1/C=C/C(=O)NCC(=O)NN=Cc1ccccc1	x	x	0.68	x	x	x

Source: PubChem (several laboratories)
